Experimental data as given in PubChem BioAssay (NCATS).
Inconclusive results are not listed. Calls of active or inactive are those of the source. Unless noted, the call rests on the fitted dose curve; in most records, active means well fitted curve in the direction sought with a large enough effect; inconclusive means small, poorly fitted or top-dose-only effect, or another doubt; inactive means no such curve, though single readings can be large; an effect the other way counts as inactive or inconclusive.

Assays:
[1] = qHTS assay for measurement of the activity of small molecule inhibitors on Zika virus induced Caspase-3 activity in human iPSC derived neural progenitor cells (hNPCs) (AID 1224857); further: nearly all actives have a fitted effect of over 65% in size
Method in brief: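 Human iPSC-derived neural progenitor cells pretreated 1 hr with compounds, then infected with Zika virus (2 FFU/cell) for 6 hours at 37 C. Caspase-3/7 measured by Caspase-Glo luminescence; % inhibition calculated from induction scaled to uninfected (0%) and infected (100%) wells.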

[2] = qHTS assay for measurement of the activity of small molecule inhibitors on Zika virus induced Caspase-3 activity in human astrocytoma cells (AID 1224859)
Method in brief: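 SNB-19 astrocytoma cells, 250/well, pretreated 1 h with compounds, then Zika virus at 2 FFU/cell for 6 h at 37 C; Caspase-Glo 3/7 luminescence after 30 min; percent inhibition normalised to uninfected and infected controls.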

[3] = qHTS assay to identify small molecule inhibitors of chordoma cells - UCH-2 (AID 1259356)
[4] = P-glycoprotein substrates identified in KB-8-5-11 adenocarcinoma cell line, qHTS therapeutic library screen (AID 1346987); settings: outcome: dose series up to 44.5 µM; further: nearly all actives have a fitted effect of over 65% in size
Method in brief: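 In this qHTS, P-gp-rich KB-8-5-11 cells received library compounds across a concentration range. Viability was quantified by luminescence after 72 h at 37 degree C.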

[5] = NS1 protein of Zika virus - qHTS assay to identify small molecule inhibitors in human HEK 293 cells (AID 1347053); further: nearly all actives have a fitted effect of over 55% in size
Method in brief: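 Read-out is a two-antibody TR-FRET for ZIKV NS1, normalized between uninfected cells and infected cells. Compound added 1 h before MR766 infection at MOI 0.5; human HEK 293 cells incubated 24 h, 37 C.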

[6] = qHTS of pediatric cancer cell lines to identify multiple opportunities for drug repurposing: Primary screen for TC32 cells (AID 1347089); further: nearly all actives have a fitted effect of over 60% in size
Method in brief: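 Luminescent ATP read-out (CellTiter-Glo) of metabolically active TC32 cells after 48 h exposure. Concentration-response curves came from 11-point (MIPE, 0.78 nM–46 µM) or 8-point (NPC, 0.59 nM–46 µM) primary titrations; follow-up used 11 points.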

[7] = qHTS of pediatric cancer cell lines to identify multiple opportunities for drug repurposing: Primary screen for DAOY cells (AID 1347090); further: nearly all actives have a fitted effect of over 55% in size
Method in brief: (§1)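 Viability measured as metabolically active cells via CellTiter-Glo luminescence following 48 hours of compound exposure, 11-point dilutions in confirmatory testing. 500-1,000 cells/well plated 5 hours before dosing; controls were DMSO and 2.3 µM bortezomib.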

[8] = qHTS of pediatric cancer cell lines to identify multiple opportunities for drug repurposing: Primary screen for SJ-GBM2 cells (AID 1347091)
Method in brief: as §1

[9] = qHTS of pediatric cancer cell lines to identify multiple opportunities for drug repurposing: Primary screen for A673 cells (AID 1347092); further: nearly all actives have a fitted effect of over 45% in size
Method in brief: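 Cell viability of A673 measured by CellTiter-Glo ATP luminescence after 48 hours compound exposure. Dilution series spanned 0.78 nM to 46 µM (MIPE, 11-point) or 0.59 nM to 46 µM (NPC, 8-point); bortezomib 2.3 uM positive control.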

[10] = qHTS of pediatric cancer cell lines to identify multiple opportunities for drug repurposing: Primary screen for SK-N-MC cells (AID 1347093)
Method in brief: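 Metabolically active cells were quantified by ATP-dependent luminescence (CellTiter-Glo, 15 min at room temperature) following 48 h treatment. Cells had been plated at 500-1,000 per well and settled for 5 h beforehand.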

[11] = qHTS of pediatric cancer cell lines to identify multiple opportunities for drug repurposing: Primary screen for BT-37 cells (AID 1347094)
Method in brief: (§2)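 Cells plated at 500-1,000/well in growth medium, compounds added after 5 h. MIPE tested at 11 points (from 0.78 nM), NPC at 8 points (from 0.59 nM). CellTiter-Glo luminescence after 48 h; concentration-response curves from primary screen.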

[12] = qHTS of pediatric cancer cell lines to identify multiple opportunities for drug repurposing: Primary screen for NB-EBc1 cells (AID 1347095)
Method in brief: as §2

[13] = qHTS of pediatric cancer cell lines to identify multiple opportunities for drug repurposing: Primary screen for U-2 OS cells (AID 1347096); further: nearly all actives have a fitted effect of over 50% in size
Method in brief: (§3)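 Viability after 48 h compound treatment at 37C, 500-1,000 cells/well, read as ATP luminescence with CellTiter-Glo. Primary screens used 11-point (MIPE, 0.78 nM-46 µM) or 8-point (NPC, 0.59 nM-46 µM) final concentrations; follow-up screens used 11-point dilutions.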

[14] = qHTS of pediatric cancer cell lines to identify multiple opportunities for drug repurposing: Primary screen for Saos-2 cells (AID 1347097); further: nearly all actives have a fitted effect of over 40% in size
Method in brief: as §2

[15] = qHTS of pediatric cancer cell lines to identify multiple opportunities for drug repurposing: Primary screen for SK-N-SH cells (AID 1347098);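 further: DMSO served as neutral control and bortezomib at 2.3 µM as positive control; nearly all actives have a fitted effect of over 65% in size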
Method in brief: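 Cells (500-1,000/well) rested 5 h, then received compounds for 48 h; metabolically active cells were measured by CellTiter-Glo luminescence. Final concentrations spanned up to 46 µM (MIPE, 11-point) or 0.59 nM-46 µM (NPC, 8-point) in primary screens, 11-point in follow-ups.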

[16] = qHTS of pediatric cancer cell lines to identify multiple opportunities for drug repurposing: Primary screen for NB1643 cells (AID 1347099); further: nearly all actives have a fitted effect of over 50% in size
Method in brief: as §2

[17] = qHTS of pediatric cancer cell lines to identify multiple opportunities for drug repurposing: Primary screen for LAN-5 cells (AID 1347100)
Method in brief: as §3

[18] = qHTS profiling of the MIPE4 collection as inhibitors of Plasmodium falciparum (HB3) proliferation (AID 743347; call rule not given here); settings: P. falciparum HB3 in erythrocytes, SYBR Green DNA, 72 h; at 9.64 µM (top of the series) unless noted
Method in brief: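 Parasite DNA was quantified by SYBR Green I fluorescence (ex 485, em 535 nm) after overnight lysis in saponin/Triton buffer at room temperature. Cultures at 0.3% parasitemia and 2.5% hematocrit were first exposed to compound for 72 h at 37 C; signals were normalised to artemisinin (0.29 uM) and vehicle wells.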

O=C(OOC(=O)c1ccccc1)c1ccccc1
inactive: outcome [1] | outcome [2] | outcome [3] | outcome [4] | outcome [5] | outcome [6] | outcome [7] | outcome [8] | outcome [9] | Potency [10] | outcome [11] | outcome [12] | outcome [13] | outcome [14] | outcome [15] | Potency [16] | outcome [17]

COc1ccccc1OCC(O)CO (configuration not stated)
inactive: outcome [1] | outcome [2] | outcome [3] | outcome [4] | outcome [5] | outcome [6] | outcome [7] | outcome [8] | outcome [9] | Potency [10] | outcome [11] | outcome [12] | outcome [13] | outcome [14] | outcome [15] | outcome [17]

NS(=O)(=O)c1cc(C2(O)NC(=O)c3ccccc32)ccc1Cl (configuration not stated)
inactive: outcome [1] | outcome [2] | outcome [3] | outcome [4] | outcome [5] | outcome [6] | outcome [7] | outcome [9] | Potency [10] | outcome [11] | outcome [12] | outcome [13] | outcome [14] | Potency [16] | outcome [17]

Cc1ccsc1/C=C/C1=NCCCN1C
inactive: outcome [1] | outcome [2] | outcome [3] | outcome [4] | outcome [5] | outcome [6] | outcome [7] | outcome [9] | Potency [10] | outcome [11] | outcome [12] | outcome [13] | outcome [14] | outcome [15] | Potency [16] | outcome [17]

CC(C)NC[C@@H](O)COc1ccc(CC(N)=O)cc1
inactive: outcome [1] | outcome [2] | outcome [3] | outcome [4] | outcome [5] | outcome [6] | outcome [7] | outcome [9] | Potency [10] | outcome [11] | outcome [12] | outcome [13] | outcome [14] | Potency [16] | outcome [17]

COc1ccc(NS(=O)(=O)c2ccc(N)cc2)nn1
62.1%: growth, % of control [18]
inactive: outcome [1] | outcome [2] | outcome [3] | outcome [4] | outcome [5] | outcome [6] | outcome [7] | outcome [8] | outcome [9] | outcome [11] | outcome [12] | outcome [13] | outcome [14] | outcome [15] | outcome [17]

CN1C(=O)CC(c2ccccc2)C1=O (configuration not stated)
inactive: outcome [1] | outcome [2] | outcome [3] | outcome [4] | outcome [5] | outcome [6] | outcome [7] | outcome [8] | outcome [9] | Potency [10] | outcome [11] | outcome [12] | outcome [13] | outcome [14] | outcome [15] | Potency [16] | outcome [17]

CC(=O)[C@@]1(O)CC[C@H]2[C@@H]3C[C@H](C)C4=CC(=O)C=C[C@]4(C)[C@@]3(F)[C@@H](O)C[C@@]21C
inactive: outcome [1] | outcome [2] | outcome [3] | outcome [4] | outcome [5] | outcome [6] | outcome [7] | outcome [8] | outcome [9] | Potency [10] | outcome [12] | outcome [14] | outcome [15] | Potency [16] | outcome [17]

C=CCOc1ccccc1OCC(O)CNC(C)C (configuration not stated)
inactive: outcome [1] | outcome [2] | outcome [3] | outcome [4] | outcome [5] | outcome [6] | outcome [7] | outcome [8] | outcome [9] | Potency [10] | outcome [12] | outcome [14] | outcome [15] | outcome [17]

O=C(NCN1CCOCC1)c1cnccn1
inactive: outcome [1] | outcome [2] | outcome [3] | outcome [4] | outcome [5] | outcome [6] | outcome [7] | outcome [8] | outcome [9] | Potency [10] | outcome [11] | outcome [12] | outcome [14] | outcome [15] | Potency [16] | outcome [17]
